Assay [1] can be described thus: qHTS of pediatric cancer cell lines to identify multiple opportunities for drug repurposing: Confirmatory screen for OHS-50 cells (AID 1347128).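 Further: compound exposure lasted 48 h at 37 degrees C; nearly all actives have a fitted effect of over 55% in size.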 Further: potency means the concentration at half of the fitted maximal effect. Put shortly: (§1)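 Cells (500-1,000/well) rested 5 h, then received compounds for 48 h; metabolically active cells were measured by CellTiter-Glo luminescence. Final concentrations spanned up to 46 µM (MIPE, 11-point) or 0.59 nM-46 µM (NPC, 8-point) in primary screens, 11-point in follow-ups.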

The nature of assay [2]: qHTS of pediatric cancer cell lines to identify multiple opportunities for drug repurposing: Confirmatory screen for SK-N-SH cells (AID 1347129).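 Further: cells exposed to compound for 48 h before viability read; nearly all actives have a fitted effect of over 60% in size.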 Further: potency means the concentration at half of the fitted maximal effect. Put shortly:
as §1
(qHTS replaces the single test concentration by a dilution series.)

Assay [3] concerns Zika virus NS2B-NS3 protease. As to the kind of experiment: Primary screen GU AMC qHTS for Zika virus inhibitors (AID 1347154). Further: nearly all actives have a fitted effect of over 70% in size. Put shortly: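 Fluorogenic AMC-substrate cleavage by noncovalent NS2B-NS3 protease complex (25 nM, pH 8.0 Tris buffer with Tween 20) followed for 15 minutes at room temperature (~20% conversion). Percent inhibition from ex340/em450 signal change, fitted by 4-parameter Hill equation.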

Assay [4] deals with N-terminal Xaa-Pro-Lys N-methyltransferase 1 (Homo sapiens) (UniProt Q9BV86). The assay can be described thus: qHTS Assay for Inhibitors of N-terminal methyltransferase 1 (NTMT1): LOPAC validation of the NTMT1 SAHH-coupled ThioGlo3 Assay (AID 1347143).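 Further: SAH from peptide methylation measured as thiol fluorescence via SAHH coupling and ThioGlo3; nearly all actives have a fitted effect of over 70% in size.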 Put shortly: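 NTMT1 125nM + cpds (various conc.), 1 min RT; add SAM 100uM/SAHH 10uM/ThioGlo3 15uM (addition mix). SAHH-coupled thiol detection, Ex340/Em450, t0 and 30 min RT; signal normalized to background. LOPAC 1280-cpd pilot.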

Assay [5] relates to Zika virus NS2B-NS3 protease (unlinked). The assay can be described thus: Optimization of GU AMC qHTS for Zika virus inhibitors: Unlinked NS2B-NS3 protease assay (AID 1347151). Further: series mostly up to about 52 µM; nearly all actives have a fitted effect of over 80% in size. Put shortly: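 Fluorescence gain (340/450 nm) over 15 min at room temperature, ~20% conversion, gave percent inhibition fitted to a 4-parameter Hill equation; enzyme was unlinked NS2B-NS3 (25 nM final), pH 8.0 Tris buffer.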

Structures are written as SMILES. Results filed as inconclusive are left out. Calls of active or inactive are those of the source. The call rests on the fitted dose curve; in most records, active means well fitted curve in the direction sought with a large enough effect; inconclusive means small, poorly fitted or top-dose-only effect, or another doubt; inactive means no such curve, though single readings can be large; an effect the other way counts as inactive or inconclusive.

Chain of N-terminal Xaa-Pro-Lys N-methyltransferase 1 (Homo sapiens) (Q9BV86 whole entry, looked up): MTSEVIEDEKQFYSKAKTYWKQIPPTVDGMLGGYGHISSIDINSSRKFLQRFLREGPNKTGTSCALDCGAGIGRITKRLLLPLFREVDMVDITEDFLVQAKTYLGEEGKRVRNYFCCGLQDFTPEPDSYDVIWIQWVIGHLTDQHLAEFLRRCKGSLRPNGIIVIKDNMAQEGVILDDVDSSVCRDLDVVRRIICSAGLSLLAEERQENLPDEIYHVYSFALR

Take `CC(C)(C)CC(=O)OCC(=O)[C@@]1(O)CC[C@H]2[C@@H]3CCC4=CC(=O)C=C[C@]4(C)[C@H]3[C@@H](O)C[C@@]21C`: the Potency result in assay [1], in assay [2] and in assay [3] was “inactive” in each case.
In the case of `CCc1cc2cc(OC)c(OC)cc2c(Cc2ccccc2)n1`, the Potency result in assay [2] and in assay [3] was “inactive” throughout.
With `CC(=O)OCC(=O)[C@@]1(O)[C@H](OC(C)=O)C[C@H]2[C@@H]3CCC4=CC(=O)C=C[C@]4(C)[C@@]3(F)[C@@H](O)C[C@@]21C`, the Potency result in assay [1], in assay [2] and in assay [3] was “inactive” each time.
As for `CO[C@@H]1[C@@H](OC)[C@H](C)[C@@](O)(CC(=O)O)O[C@H]1[C@H](C)[C@H]1O[C@@]2(CC[C@@](C)([C@H]3CC[C@@](C)([C@@H]4O[C@@H]([C@H]5O[C@](C)(O)[C@H](C)C[C@@H]5C)C[C@@H]4OC4C[C@H](OC)[C@@H](OC)[C@H](C)O4)O3)O2)C[C@H](O)[C@H]1C` (some centres not stated), the Potency is 0.657 µM (active) in assay [1] and 1.48 µM (active) in assay [2]. Also, in assay [3], the Potency result was “inactive”.
Regarding `CCCC(=O)O[C@]1(C(=O)CCl)[C@@H](C)C[C@H]2[C@@H]3CCC4=CC(=O)C=C[C@]4(C)[C@@]3(F)C(=O)C[C@@]21C`, the Potency result in assay [1], in assay [2] and in assay [3] was “inactive” throughout.
`Cc1nc(N)nc(N)c1-c1ccc(Cl)c(Cl)c1`: the Potency in assay [1] was 1.31 µM (active). In addition, the Potency entry in assay [2] and in assay [3] was “inactive” throughout.
As for `CCCCC(=O)OCC(=O)[C@H]1[C@H](C)C[C@H]2[C@@H]3C[C@H](F)C4=CC(=O)C=C[C@]4(C)[C@@]3(F)[C@@H](O)C[C@@]21C`, the Potency in assay [1] was 20.8 µM (active). The Potency result in assay [2] and in assay [3] was “inactive” each time.
As for `N[C@@H](Cn1ccc(=O)c(O)c1)C(=O)O`, the Potency entry in assay [4] and in assay [5] was “inactive” in each case.

The values are drawn from PubChem BioAssay (NCATS).
